Source: paper PMC10338342

Legend:
Protein max = Protein max (UniProt P61244); assay: cross-link between two proteins; cross-linking mass spectrometry; other
Histone H2B type 1-J = Histone H2B type 1-J (UniProt P06899); assay: cross-link between two proteins; cross-linking mass spectrometry
Histone H3.1 = Histone H3.1 (UniProt P68431); assay: as above
Histone H4 = Histone H4 (UniProt P62805); assay: as above

Sequence of Protein max (P61244 whole entry): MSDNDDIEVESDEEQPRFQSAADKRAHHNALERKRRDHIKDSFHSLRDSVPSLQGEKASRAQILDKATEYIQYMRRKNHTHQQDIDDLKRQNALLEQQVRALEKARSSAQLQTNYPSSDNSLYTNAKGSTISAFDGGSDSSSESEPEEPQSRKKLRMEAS
Sequence of Myc proto-oncogene protein, P01106 (P01106 whole entry): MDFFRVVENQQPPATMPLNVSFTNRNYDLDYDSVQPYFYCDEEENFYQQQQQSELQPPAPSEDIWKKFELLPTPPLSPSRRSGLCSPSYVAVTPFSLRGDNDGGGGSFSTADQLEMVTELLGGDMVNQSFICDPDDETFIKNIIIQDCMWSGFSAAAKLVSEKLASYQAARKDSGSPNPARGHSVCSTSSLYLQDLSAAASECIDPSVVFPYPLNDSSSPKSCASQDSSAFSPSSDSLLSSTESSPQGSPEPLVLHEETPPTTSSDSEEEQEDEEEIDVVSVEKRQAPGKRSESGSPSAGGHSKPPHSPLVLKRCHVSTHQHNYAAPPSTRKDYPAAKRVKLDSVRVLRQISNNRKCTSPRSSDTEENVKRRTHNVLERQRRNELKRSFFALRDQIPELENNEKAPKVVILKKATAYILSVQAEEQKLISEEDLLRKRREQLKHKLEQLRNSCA

In the case of Myc proto-oncogene protein, P01106, the “listed as a hit” value (Protein max) is reported as “yes”.
Histone H2A type 1-B/E, P04908 was tested, and the “listed as a hit” value (Histone H2B type 1-J) was “yes”, the “listed as a hit” value (Histone H3.1) was “yes” and the “listed as a hit” value (Histone H4) was “yes”.
In the case of Histone H2B type 1-J, P06899, the “listed as a hit” value (Histone H3.1) is reported as “yes” and the “listed as a hit” value (Histone H4) is reported as “yes”.
